Structures are written as SMILES. Records with an inconclusive call do not appear. The source made the active and inactive calls. Unless noted, the call rests on the fitted dose curve; in most records, active means well fitted curve in the direction sought with a large enough effect; inconclusive means small, poorly fitted or top-dose-only effect, or another doubt; inactive means no such curve, though single readings can be large; an effect the other way counts as inactive or inconclusive.

The text below walks through data of PubChem BioAssay (NCATS).

The nature of experiment [1]: NCATS anti-infectives library activity on HEK293 viability as a counter-qHTS vs the C. elegans viability qHTS (AID 1745854). Further: on the % scale 0 is the no-effect control and ±100 the full control effect. The method, boiled down: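 HEK293 cells, 1500 per well, exposed 24 hr at 37C in 5% CO2 to compounds in a 1:5 titration, up to 41.7 uM final. Viability read as CellTiter-Glo luminescence after 10 min at room temperature.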
The target in experiment [2] is Glutathione peroxidase 1 (Homo sapiens) (UniProt P07203). Description: Primary qHTS Assay for Inhibitors of Recombinant Selenoprotein Glutathione Peroxidase 1 (GPX1) (AID 1845191). Further: nearly all actives have a fitted effect of over 65% in size. The procedure, abridged:
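GR-coupled assay: compounds preincubated 30 min at room temperature with GPX1, then reaction started with CHP; final 10 nM GPX1, 1 mM GSH, 0.5 mM CHP, 0.5 mM NADPH, 100 nM GR, 0.01% BSA, pH 7.5 Tris buffer. NADPH fluorescence (340/450 nm) read at 0 and 15 min.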
For orientation: In qHTS, concentration-response curves come from the screen itself.

The target in experiment [3] is Phospholipid hydroperoxide glutathione peroxidase GPX4 (Homo sapiens) (UniProt P36969). As to the kind of experiment: Primary qHTS Assay for Inhibitors of Recombinant Selenoprotein Glutathione Peroxidase 4 (GPX4) (AID 1845192). Further: nearly all actives have a fitted effect of over 65% in size. Further: potency means the concentration at half of the fitted maximal effect. On activity change, negative = inhibition: on the % scale 0 is the no-effect control and ±100 the full control effect. The method, boiled down:
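GR-coupled assay: recombinant GPX4 preincubated 30 min with compound at room temperature; final 200 nM GPX4, 1 mM GSH, 0.5 mM cumene hydroperoxide, 0.5 mM NADPH, 100 nM GR, 0.01% BSA, pH 7.5 Tris. NADPH fluorescence (340/450 nm) read at 0 and 15 min.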

The target of experiment [4] is Luciferin 4-monooxygenase (Photinus pyralis) (UniProt P08659). As to the kind of experiment: Primary firefly luciferase (FLuc) qHTS assay for identification of artifact compounds. (AID 1845220). Further: nearly all actives have a fitted effect of over 60% in size.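 On activity change, negative = inhibition: plate controls were DMSO vehicle for no effect and no enzyme for full effect.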 The procedure, abridged:
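Enzymatic FLuc inhibition assay: compounds pre-exposed to luciferin/ATP (10 uM each) for 15 min, then purified P. pyralis enzyme at 10 nM added. Read-out: luminescence at 5 min.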

Experiment [5] is described as follows: Primary fluorescence-based thiol-reactive (MSTI) qHTS assay for identification of artifact compounds. (AID 1845221). Further: nearly all actives have a fitted effect of over 65% in size. Further: potency means the concentration at half of the fitted maximal effect. The procedure, abridged: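 MSTI probe at 4 uM final in 2% DMSO/PBS pH 7.4; compounds, 1 h at room temperature in dark. Fluorescence Ex/Em 525/598 nm, normalised to Acetyl-MSTI and MSTI, fitted to 4-parameter Hill.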
Experiment [6] concerns Nanoluciferase (engineered Oplophorus gracilirostris luciferase). Description: Primary Nanoluciferase (NLuc) qHTS assay for identification of artifact compounds. (AID 1845222).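 Further: NLuc secreted into diluted conditioned medium of S16 cells; 0% = DMSO and -100% = no enzyme.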 The procedure, abridged:
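S16 cell supernatant NLuc, 1:55; cpds qHTS; 15 min RT dark; Nano-Glo substrate 1:100, 5 min; luminescence; Hill fit of % inhibition.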

The nature of experiment [7]: Primary redox qHTS assay for identification of artifact compounds. (AID 1845223). The procedure, abridged:
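Amplex Red (25 uM) and HRP (250 mU/mL) in HBSS, with compounds for 15 min, then 250 uM DTT for 30 min, room temperature, dark. Fluorescence 525/598 nm read; normalized to DMSO and 10 uM DA3003; Hill fit.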

A short description of experiment [8]: Quantitative High-Throughput drug screen in 47 multiple myeloma cell lines against the NCATS MIPE library collection: Delta47_JCRB cell viability assay (AID 1918925; further: nearly all actives have a fitted effect of over 45% in size; further: potency means the concentration at half of the fitted maximal effect). The method, boiled down: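 Luminescent ATP measurement with CellTiter-Glo gives viability, scaled between DMSO-only wells (100%) and media-only wells (0%). Cells, 500 per well, faced library compounds for 48 hours at 37C.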

The target in experiment [9] is Catechol O-methyltransferase (Homo sapiens) (UniProt P21964). As to the kind of experiment: Confirmatory Screen for Target Class Profiling of Small Molecule Inhibitors of Methyltransferases (AID 1745852; calls by dose curve; further: potency means the concentration at half of the fitted maximal effect; on activity change, negative = inhibition: on the % scale 0 is the no-effect control and ±100 the full control effect). The note with it: MTase-Glo luminescence, SAH detection, recombinant enzyme; measured here: COMT max response; stronger effect = lower value.
Sequence of Catechol O-methyltransferase (Homo sapiens) (P21964 whole entry, looked up): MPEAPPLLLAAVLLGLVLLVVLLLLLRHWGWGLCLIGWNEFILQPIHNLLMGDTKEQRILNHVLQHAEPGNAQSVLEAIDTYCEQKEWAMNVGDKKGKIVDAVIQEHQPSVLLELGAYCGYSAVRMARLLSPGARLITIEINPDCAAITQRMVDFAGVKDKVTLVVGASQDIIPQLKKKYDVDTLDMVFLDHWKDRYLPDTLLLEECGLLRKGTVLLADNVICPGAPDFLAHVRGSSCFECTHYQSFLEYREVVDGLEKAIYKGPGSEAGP
Experiment [10] has as its target Guanidinoacetate N-methyltransferase (Homo sapiens) (UniProt Q14353). The description is as above. As to conditions: MTase-Glo luminescence, SAH detection, recombinant enzyme; activity change, negative = inhibition: at 57.3 µM (top of the series) unless noted.
The target in experiment [11] is Nicotinamide N-methyltransferase (Homo sapiens) (UniProt P40261). The experiment is described as above. The note with it: MTase-Glo luminescence, SAH detection, recombinant enzyme; measured here: NNMT max response; stronger effect = lower value.
Sequence of Nicotinamide N-methyltransferase (Homo sapiens) (P40261 whole entry, looked up): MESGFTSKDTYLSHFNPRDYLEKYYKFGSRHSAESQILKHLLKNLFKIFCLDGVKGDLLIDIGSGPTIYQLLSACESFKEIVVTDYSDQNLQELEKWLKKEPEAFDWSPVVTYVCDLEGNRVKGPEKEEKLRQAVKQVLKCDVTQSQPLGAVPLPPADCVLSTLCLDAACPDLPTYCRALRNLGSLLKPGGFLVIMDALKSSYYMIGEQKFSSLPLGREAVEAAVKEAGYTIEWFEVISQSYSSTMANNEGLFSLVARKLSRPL
For experiment [12], the target named is Phenylethanolamine N-methyltransferase (Homo sapiens) (UniProt P11086). The description is as above. As to conditions: MTase-Glo luminescence, SAH detection, recombinant enzyme; measured here: PNMT max response; stronger effect = lower value.
Sequence of Phenylethanolamine N-methyltransferase (Homo sapiens) (P11086 whole entry, looked up): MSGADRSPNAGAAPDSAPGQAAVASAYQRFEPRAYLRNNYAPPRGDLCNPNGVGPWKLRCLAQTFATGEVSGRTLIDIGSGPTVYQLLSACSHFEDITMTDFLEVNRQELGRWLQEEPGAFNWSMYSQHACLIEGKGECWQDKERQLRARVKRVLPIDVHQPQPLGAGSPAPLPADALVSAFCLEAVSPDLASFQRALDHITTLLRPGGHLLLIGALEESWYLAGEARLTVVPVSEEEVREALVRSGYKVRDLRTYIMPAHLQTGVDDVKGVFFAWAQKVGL
The nature of experiment [13]: Quantitative High-Throughput drug screen in 47 multiple myeloma cell lines against the NCATS MIPE library collection: FR4_PLB cell viability assay (AID 1918924; further: nearly all actives have a fitted effect of over 35% in size; further: potency means the concentration at half of the fitted maximal effect). The method, boiled down:
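Inhibition of cell viability is measured here. Each line was plated at 500 cells per well, treated with MIPE 4.0 drugs, kept 48 hours at 37C, then assayed for ATP content by CellTiter-Glo luminescence.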

Experiment [14] is described as follows: NCATS anti-infectives library activity on the primary C. elegans qHTS viability assay (AID 1745855; calls by dose curve). The procedure, abridged: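 Viability is taken from GFP fluorescence of PE254-GFP-FLuc C. elegans imaged by laser cytometry over 7 days. Ten L1 worms per well grow at 21 °C on TOP10 E. coli capsules with titrated compound; levamisole marks toxicity.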
The nature of experiment [15]: Viability counterscreen for antagonist of constitutive androstane receptor (CAR) against the NCATS DSHEA and TCM libraries (AID 1794837).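 Further: compound exposure lasted 24 h before viability reading; 0% is about no effect.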 The method, boiled down:
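HepG2-CYP2B6-hCAR cells (2,500/well) were allowed to attach for 5 h, then exposed to compounds with 48 uM CITCO for 24 h at 37C. Viability was read by CellTiter-Fluor fluorescence after 1 h.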
A general note: A counterscreen serves to expose hits that act by an unwanted route or on another target.

A short description of experiment [16]: Viability counterscreen for agonist of constitutive androstane receptor (CAR) against the NCATS DSHEA and TCM libraries (AID 1794838). Further: 0% is about no effect. The method, boiled down: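 HepG2-CYP2B6-hCAR cells (2,500/well) attached 5 h, then got compounds plus 0.75 uM PK11195 final. After 24 h at 37C, viability read by CellTiter-Fluor fluorescence (Ex/Em 405/540 nm).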
For experiment [17], the target named is Nuclear receptor subfamily 1 group I member 3 (Homo sapiens) (UniProt Q14994). As to the kind of experiment: Primary qHTS for agonist of constitutive androstane receptor (CAR) against the NCATS DSHEA and TCM libraries (AID 1794839). Further: potency means the concentration at half of the fitted maximal effect. The method, boiled down:
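HepG2-CYP2B6-hCAR cells (2,500/well) were attached for 5 h, then treated for 24 h at 37 °C with compounds plus 0.75 µM PK11195. Luciferase luminescence (ONE-Glo) was read, with CellTiter-Fluor viability (Ex/Em 405/540 nm).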

The nature of experiment [18]: HepG2 viability counterscreen (readout 2: ATP content) against the NCATS DSHEA and TCM libraries (AID 1794840).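 Further: HepG2 cells exposed to substances for about 24 h; 0% is about no effect.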 The method, boiled down: (§1)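 HepG2 cells (1,000 cells/well) attached ~4 h, then treated ~24 h at 37C with substances. Protease activity read by GF-AFC (25 uM final, 30 min, Ex/Em 380/510 nm); ATP content then by CellTiter-Glo luminescence.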
The nature of experiment [19]: HepG2 viability counterscreen (readout 1: protease activity) against the NCATS DSHEA and TCM libraries (AID 1794841).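 Further: cells exposed to compounds for about 24 h before the protease read; 0% is about no effect.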 The procedure, abridged: as §1

Sequence of Glutathione peroxidase 1 (Homo sapiens) (P07203 whole entry, looked up): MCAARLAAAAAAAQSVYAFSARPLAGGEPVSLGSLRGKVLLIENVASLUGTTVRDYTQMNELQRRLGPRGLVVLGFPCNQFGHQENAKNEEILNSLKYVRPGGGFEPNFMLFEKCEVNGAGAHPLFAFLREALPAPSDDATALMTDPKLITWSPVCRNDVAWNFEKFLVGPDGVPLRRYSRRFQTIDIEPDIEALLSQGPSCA
Sequence of Phospholipid hydroperoxide glutathione peroxidase GPX4 (Homo sapiens) (P36969 whole entry, looked up): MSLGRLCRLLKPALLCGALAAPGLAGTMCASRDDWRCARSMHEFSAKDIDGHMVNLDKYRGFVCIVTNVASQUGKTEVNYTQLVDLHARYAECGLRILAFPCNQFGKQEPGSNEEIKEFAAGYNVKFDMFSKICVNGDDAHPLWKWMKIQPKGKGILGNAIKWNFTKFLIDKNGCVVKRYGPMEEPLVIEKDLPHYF
Sequence of Nuclear receptor subfamily 1 group I member 3 (Homo sapiens) (Q14994 whole entry, looked up): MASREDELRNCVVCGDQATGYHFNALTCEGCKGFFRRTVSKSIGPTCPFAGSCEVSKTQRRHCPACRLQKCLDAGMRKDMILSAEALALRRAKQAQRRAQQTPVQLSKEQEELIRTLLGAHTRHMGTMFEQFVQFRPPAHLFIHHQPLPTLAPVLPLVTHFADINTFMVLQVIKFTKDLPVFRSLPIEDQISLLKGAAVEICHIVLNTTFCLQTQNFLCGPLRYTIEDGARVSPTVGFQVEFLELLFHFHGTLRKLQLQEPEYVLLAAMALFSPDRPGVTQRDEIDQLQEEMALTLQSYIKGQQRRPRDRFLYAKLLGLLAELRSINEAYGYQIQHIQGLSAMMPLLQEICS

Regarding `Cn1c(N2CCCCS2(=O)=O)nc(C(=O)NCc2ccc(F)cc2)c(O)c1=O`, the outcome in experiment [1] and in [7] was “inactive” throughout. The Potency entry in [2], in experiment [3], in experiment [4], in experiment [6] and in experiment [8] was “inactive” each time. The Potency in [5] was 1.34 µM (active).
Regarding `Cc1cccc(Nc2nc(-c3ccncc3)cs2)c1`, the activity in experiment [9] is -88.1%; in [11], -73.8%; in experiment [12] it was -88.3%. Besides, the values for the Potency in [10], in [13] and in experiment [8] were 13.6 µM (active), 18.7 µM (active) and 18.7 µM (active), respectively. Further, the Potency entry in experiment [2], in experiment [3] and in experiment [6] was “inactive” in each case. The outcome in experiment [7] was “inactive”.
With `COc1cc2ncnc(Nc3ccc(F)c(Cl)c3)c2cc1OCCCN1CCOCC1`, the activity is -74.8% in experiment [9], -60.5% in [11] and -74.4% in experiment [12]. Besides, the Potency in [10] was 24.1 µM (active); in experiment [13], 19.1 µM (active); in experiment [8], 5.4 µM (active). Besides, the Potency entry in experiment [2], in experiment [3], in experiment [4], in [5] and in experiment [6] was “inactive” in each case. Besides, in experiment [7], the outcome was “inactive”.
For the molecule `NC(=O)c1cnc(-c2ccc(C3(N)CCC3)cc2)c(-c2ccccc2)c1`, the values for the activity in [9], in experiment [11] and in experiment [12] were -7.58%, -51.4% and -17.2%, respectively. Moreover, the activity change, negative = inhibition in experiment [10] was 0.723%. The Potency result in experiment [2], in [3], in experiment [4], in [5], in [6] and in experiment [13] was “inactive” each time. Also, the outcome in experiment [7] is “inactive”.
Turning to `O=C(O)c1ccc(-c2c[nH]c3ncc(-c4ccccc4)cc23)cc1C1CCCC1`, the outcome in experiment [1] was “inactive”. In experiment [2], the Potency result was “inactive”.
`COc1cccc2c1CCCC2CCCN1CCN(C2CCCCC2)CC1` (stereo not drawn): the Potency result in experiment [14], in [2] and in experiment [3] was “inactive” throughout. Moreover, the Potency was 23.5 µM (active) in experiment [13] and 16.6 µM (active) in [8].
Turning to `O=c1c(-c2ccc(O)cc2)coc2cc(O[C@@H]3O[C@H](CO)[C@H](O)[C@H](O)[C@H]3O)ccc12`, the outcome in experiment [15], in experiment [16], in [18] and in [19] was “inactive” throughout. For the same molecule, the Potency in experiment [17] is 10 µM (active). Moreover, in experiment [13], the Potency result was “inactive”.
As for `CCS(=O)(=O)N1CC(CC#N)(n2cc(-c3ncnc4[nH]ccc34)cn2)C1`, the outcome in experiment [1] and in experiment [7] was “inactive” each time. Further, the Potency is 16.1 µM (active) in experiment [3] and 16.6 µM (active) in [13]. Besides, the Potency result in [4], in experiment [5] and in experiment [6] was “inactive” in each case.
As to `CN1CCN(CCOc2cc(OC3CCOCC3)c3c(Nc4c(Cl)ccc5c4OCO5)ncnc3c2)CC1`, the figures for the activity in experiment [9], in experiment [11] and in [12] were -14.1%, -34.6% and -10.6%, respectively. Moreover, in [10], the activity change, negative = inhibition was -0.0396%. The outcome in experiment [1] was “inactive”. In addition, the Potency entry in experiment [2], in [3], in experiment [4], in experiment [5] and in experiment [6] was “inactive” each time. The results for the Potency in experiment [13] and in experiment [8] were 18.7 µM (active) and 23.5 µM (active), respectively.
